ADAM17 inh = ADAM17 inhibitors, primary screen, biochemical, QFRET | recombinant ADAM17, EDANS/DABCYL FRET peptide cleavage | inhibition, % at 6.95 µM | 370,000 compounds, 0.83% hits | AID 720648, 2013;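 active means inhibition above the mean of compounds lying between control limits plus 3 SD, set per campaign, cut at about 8.5% in these data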;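 further: 0% = DMSO-only wells as the low control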
Ecoli rRNA inh = reduced GFP signal of wild-type E. coli, primary screen, bacterial rRNA inhibitor project, GFP/RFP fluorescence, OD600, single point | E. coli WT GFP vs humanized-ribosome RFP mutants, 24 h; hits give low values; DMSO median 0, no signal -100 | GFP signal change (wild-type ribosome), % (concentration not given with the values) | 350,000 compounds, 1.6% hits | AID 720706, 2013;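 active means significant combined selectivity score with lowered wild-type GFP, culture density cut under 30%, mutant RFP and density less affected; inactive means any of these conditions unmet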
KLK7 zymogen act = proKLK7 zymogen activators, primary screen, biochemical, fluorescence intensity; activation, % at 7 µM; AID 652039, 2013; purified proKLK7, EDANS-DABCYL substrate fluorescence; 100% is mature enzyme control, 0% vehicle; 370,000 compounds, 0.9% hits; Kallikrein-7 (Homo sapiens), P49862;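 active means activation above the mean of all tested compounds plus 3 SD, computed per campaign excluding outliers beyond control limits, cut at about 13% in these data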
Target sequence (P49862 whole entry, looked up): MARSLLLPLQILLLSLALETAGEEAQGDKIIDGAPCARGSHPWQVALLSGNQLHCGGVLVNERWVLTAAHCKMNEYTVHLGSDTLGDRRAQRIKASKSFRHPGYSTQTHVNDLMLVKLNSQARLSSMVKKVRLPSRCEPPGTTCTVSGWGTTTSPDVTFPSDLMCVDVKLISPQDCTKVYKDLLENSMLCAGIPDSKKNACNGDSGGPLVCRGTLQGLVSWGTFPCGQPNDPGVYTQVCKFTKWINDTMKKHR
ADAM10 inh = human ADAM10 inhibitors, primary screen, biochemical, QFRET, HTS; 370,000 compounds, 0.62% hits; recombinant ADAM10, EDANS/DABCYL FRET peptide cleavage, 3 h; inhibition, % at 7 µM; Disintegrin and metalloproteinase domain-containing protein 10 (Homo sapiens), O14672;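 active means inhibition above a per-campaign cutoff equal to the mean of compounds falling between control-based bounds plus 3 SD, cut at about 20% in these data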;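 further: 0% = DMSO wells while the 100% control is not disclosed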
FGF22 binding = binders of human FGF22 protein, primary screen, FGF22 synaptogenesis inhibitor project, biophysical, thermal shift, single point; Fibroblast growth factor 22 (Homo sapiens), Q9HCT0; recombinant FGF22 thermal shift, SYPRO orange fluorescence; percent of sucrose octasulfate shift, DMSO zero; activity (Tm shift, normalised), % at 9.99 µM; 340,000 compounds, 1.5% hits;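 active means mean Tm shift, scaled 0 neutral to 100 positive control, at about 1.3% or above, every replicate too, limit read from the data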
Target sequence (Q9HCT0 whole entry, looked up): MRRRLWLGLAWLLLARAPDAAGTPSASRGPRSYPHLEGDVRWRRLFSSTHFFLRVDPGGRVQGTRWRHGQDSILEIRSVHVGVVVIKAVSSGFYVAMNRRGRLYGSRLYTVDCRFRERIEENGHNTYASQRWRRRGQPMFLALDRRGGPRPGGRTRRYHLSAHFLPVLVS
An asterisk follows results filed as active. This is a sample that favours compounds with a hit; in the whole collection about 3.8% have one here.

Screening NNC(=O)c1oc2nc(-c3ccco3)cc(-c3ccco3)c2c1N returned ADAM17 inh -78, Ecoli rRNA inh -14*, KLK7 zymogen act -4, ADAM10 inh -180 and FGF22 binding 0.
CC(=O)N[C@H]1C=C[C@H](CC(=O)NCc2ccc(Cl)cc2)O[C@H]1CO was read as Ecoli rRNA inh 3 and FGF22 binding 0.
CN1CCN(C(=O)C[C@H]2CC[C@@H]3[C@H](COC[C@H](O)CN3C(=O)C3CCOCC3)O2)CC1 was read as Ecoli rRNA inh 5 and FGF22 binding 0.
`Cc1c(-n2c(SCC(=O)NC(C)C(C)C)nc3ccccc3c2=O)c(=O)n(-c2ccccc2)n1C` (centres undefined) gave ADAM17 inh 0, Ecoli rRNA inh 4, KLK7 zymogen act 1, ADAM10 inh 2 and FGF22 binding 43*.
`C/C(=N\Nc1ccc(Cl)cc1)c1c(O)cc(C)oc1=O` gave ADAM17 inh -2, Ecoli rRNA inh -16, KLK7 zymogen act 0, ADAM10 inh 2 and FGF22 binding 43*.
For O=C(N/N=C/c1ccc([N+](=O)[O-])o1)c1cc2c(ccc3ccccc32)o1 the results were ADAM17 inh -1, Ecoli rRNA inh -24*, KLK7 zymogen act 0, ADAM10 inh -8 and FGF22 binding 0.
`O=C(/C=C/c1ccccc1Cl)N(Cc1cccs1)C1CCS(=O)(=O)C1` (centres undefined) gave ADAM17 inh -4, Ecoli rRNA inh -35*, KLK7 zymogen act 0, ADAM10 inh -3 and FGF22 binding 0.
O=C(C[C@@H]1C=C[C@@H](NC(=O)c2cccnc2)[C@H](CO)O1)NCc1ccc(Cl)c(Cl)c1 was read as Ecoli rRNA inh -3 and FGF22 binding 0.
For O=[N+]([O-])c1ccc(N2CCCCC2)nc1N1CCCCC1 the results were ADAM17 inh 1, Ecoli rRNA inh -40*, KLK7 zymogen act 1, ADAM10 inh -2 and FGF22 binding 0.
`Cc1ccc(N/C=C(\[N+](=O)[O-])S(=O)(=O)c2ccccc2)cc1` gave ADAM17 inh -2, Ecoli rRNA inh -22*, KLK7 zymogen act 0, ADAM10 inh -4 and FGF22 binding 0.
C[C@H]1CCCCO[C@H](CN(C)S(=O)(=O)c2ccc(Cl)cc2)[C@@H](C)CN([C@@H](C)CO)C(=O)c2cc(NC(=O)c3ccccc3)ccc2O1 was read as Ecoli rRNA inh 0 and FGF22 binding 0.
CCC(c1nc2ccccc2[nH]1)n1c(-c2ccc3cc[nH]c3c2)nc2ccccc21 (centres undefined) was read as ADAM17 inh -73, Ecoli rRNA inh -20, KLK7 zymogen act -2, ADAM10 inh -311 and FGF22 binding 1.5*.
O=c1[nH]c(/C=C/c2ccc([N+](=O)[O-])cc2)c([N+](=O)[O-])c(=O)[nH]1 was read as ADAM17 inh 4, Ecoli rRNA inh 4, KLK7 zymogen act 0, ADAM10 inh 7 and FGF22 binding 0.
For Cc1ccsc1C1Nc2ccccc2C(=O)N1O (centres undefined) the results were ADAM17 inh -4, Ecoli rRNA inh 5, KLK7 zymogen act 0, ADAM10 inh -14 and FGF22 binding 0.
Screening COc1ccc2c3c(n(C)c2c1)[C@H](CO)N(C(=O)C1CCCC1)CC31CCN(Cc2cccc(F)c2)CC1 returned Ecoli rRNA inh 6 and FGF22 binding 0.
Screening CCOc1cccc(-c2cc(C(=O)N3N=C(C)CC3(O)C(F)F)c3ccccc3n2)c1 (centres undefined) returned ADAM17 inh 8, Ecoli rRNA inh -2, KLK7 zymogen act 0, ADAM10 inh 13 and FGF22 binding 43*.
Cc1nc(Sc2ccccc2)c(C#N)c(C)c1[N+](=O)[O-] was read as ADAM17 inh -4, Ecoli rRNA inh -35*, KLK7 zymogen act 0, ADAM10 inh 3 and FGF22 binding 0.
Cc1ccc(NC(=O)C2CCCN2C(=O)NC2CCCCC2)cc1F (centres undefined) was read as ADAM17 inh 0, Ecoli rRNA inh 5, KLK7 zymogen act 1, ADAM10 inh -13 and FGF22 binding 43*.
CCOc1ccc(NC(=O)c2sc(NC(C)=O)c(C(=O)OC)c2C)cc1 was read as ADAM17 inh 1, Ecoli rRNA inh 16, KLK7 zymogen act 0, ADAM10 inh -2 and FGF22 binding 43*.
COC(=O)c1ccc(-c2noc(CN(C)CCC3CCCCO3)n2)cc1 (centres undefined) was read as ADAM17 inh -6, Ecoli rRNA inh 4, KLK7 zymogen act 0, ADAM10 inh -1 and FGF22 binding 43*.
Screening O=C(Nc1c2c(nc3ccccc13)CCCC2)c1ccccc1Cl returned ADAM17 inh -1, Ecoli rRNA inh -9, KLK7 zymogen act 0, ADAM10 inh 1 and FGF22 binding 44*.
`O=C(Cc1ccc(NC(=O)C2CCN(C(=O)CCc3ccccc3)CC2)cc1)Nc1cccc(C(=O)N2CCCC2)c1` gave ADAM17 inh -7, Ecoli rRNA inh -19, KLK7 zymogen act 1, ADAM10 inh -19 and FGF22 binding 0.
Oc1ccc2ccccc2c1CNc1ccc2ccccc2c1 was read as ADAM17 inh -11, Ecoli rRNA inh -58, KLK7 zymogen act -5, ADAM10 inh -53 and FGF22 binding 0.
O=C(O)/C(=C\c1ccc2ccccc2c1)c1cccc2ccccc12 was read as ADAM17 inh -6, Ecoli rRNA inh -47*, KLK7 zymogen act 0, ADAM10 inh -11 and FGF22 binding 0.
`O=C(Nc1cc(F)cc(F)c1)c1ccc(NCCCN2CCCCCC2)c([N+](=O)[O-])c1` gave ADAM17 inh 3, Ecoli rRNA inh 8, KLK7 zymogen act 0, ADAM10 inh -1 and FGF22 binding 43*.
For C[C@@H]1CN([C@H](C)CO)C(=O)c2cc(C3=CCCCC3)cnc2O[C@@H]1CN(C)C(=O)Nc1cccc(F)c1 the results were Ecoli rRNA inh -3 and FGF22 binding 0.
O=C(N/N=C\c1ccccc1OCc1ccccc1)c1ccco1 was read as ADAM17 inh -2, Ecoli rRNA inh -5, KLK7 zymogen act 0, ADAM10 inh -12 and FGF22 binding 43*.
For CO[C@H]1CN(C)C(=O)c2ccc(NC(=O)CC(F)(F)F)cc2OC[C@H](C)NC[C@H]1C the results were Ecoli rRNA inh 2.
`COc1ccc(-c2nc(CN3CCN(Cc4cccc(Cl)c4)CC3)c(C)o2)cc1` gave ADAM17 inh -2, Ecoli rRNA inh -33*, KLK7 zymogen act 0, ADAM10 inh 1 and FGF22 binding 0.
COc1ccc(NC(=O)CN(C)C(=O)CSc2ccc(Br)cc2)cc1 was read as ADAM17 inh -6, Ecoli rRNA inh -30*, KLK7 zymogen act -1, ADAM10 inh -4 and FGF22 binding 0.
Screening Cc1ccccc1Nc1nnc(SCC2CCCCO2)s1 (centres undefined) returned ADAM17 inh -1, Ecoli rRNA inh -22*, KLK7 zymogen act 0, ADAM10 inh 1 and FGF22 binding 0.
Screening Clc1nc(Cl)c2ncn(-c3ccccc3)c2n1 returned ADAM17 inh -8, Ecoli rRNA inh -17*, KLK7 zymogen act -1, ADAM10 inh -18 and FGF22 binding 0.

Source: PubChem BioAssay (several laboratories)
